Only some compounds are listed: those with a hit (about 12% of all), similar ones and a draw of the others.
HCV inh – HCV inhibition | Huh7.5.1 HCVcc-Cre infection, luciferase reporter, 44 h | Potency, µM (series often up to 41.8 µM), without a hit: at the highest dose activity change, negative = inhibition, actives largely listed as inhibitors | 340,000 compounds, 3.4% hits | AID 651820; note: % is set by controls: 0 for no effect and ±100 for the full control effect
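Antiviral activity was scored by luciferase reporter output from cells infected with HCVcc-Cre (~0.5 moi) in presence of compound, 44 h infection period, cells seeded 1,000/well 4 h prior.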
Pf growth 48h – P. falciparum growth inhibition at 48 hours (one generation). P. falciparum luciferase growth in erythrocytes, 48 h. Potency, µM (titrated, usually from 28.7 µM), inactives show at the top dose activity change, negative = inhibition, most hits filed as inhibitors. 310,000 compounds, 5.9% hits. AID 504832; note: % is set by controls: 0 for no effect and ±100 for the full control effect
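Luciferase-expressing P. falciparum in infected erythrocytes (2% hematocrit, 0.1% parasitemia final) in RPMI 1640/0.5% Albumax were exposed to compound for 48 hours at 37 C, 5% CO2; growth read as luminescence.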
Pf growth 96h – P. falciparum growth inhibition at 96 hours; P. falciparum luciferase reporter growth, 96 h; 320,000 compounds, 6.9% hits; AID 504834; Potency, µM (top dose mostly 28.7 µM), for inactives: at the top dose activity change, negative = inhibition, most hits filed as inhibitors; note: % is set by controls: 0 for no effect and ±100 for the full control effect
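P. falciparum expressing integrated firefly luciferase, in erythrocytes at 2% hematocrit, 0.05% parasitemia, incubated with compounds 96 h at 37 C, 5% CO2. Growth inhibition read as loss of luminescence; two-generation exposure targets delayed-death apicoplast inhibitors.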
AMA1 RON2 block – inhibitors of Plasmodium falciparum AMA1-RON2 interaction; 360,000 compounds, 0.2% hits; Potency, µM (doses to about 58.2 µM), without a hit: at the highest dose activity change, negative = inhibition, most hits filed as inhibitors; AlphaScreen AMA1-biotinylated RON2 peptide binding; AID 720542;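 note: 0% = vehicle wells and -100% = peptide control; nearly all actives have a fitted effect of over 45% in size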
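AMA1 (3D7) with his tag at 25 nM final met compounds first, then biotinylated RON2 peptide at 25 nM; detection used donor plus acceptor beads, 10 µg/mL apiece, read by AlphaScreen after 30 min at room temperature.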
NS1 function inh – blocks influenza NS1 protein function; AID 2326; 270,000 compounds, 0.4% hits; Potency, µM (series often up to 46.1 µM), without a hit: top-dose activity, positive = more growth; calls by dose curve; note: actives are rising curves; nearly all actives have a fitted effect of over 50% in size
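Recovery from NS1-induced slow growth read by OD600 in budding yeast switched to galactose assay medium (pH 6.0, -URA) at 1:100 dilution. Compound 23 nl per well; the matching strain lacking NS1 serves as control.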
SARS PLP yeast – SARS-CoV PLP inhibition in yeast. S. cerevisiae expressing SARS-CoV PLpro, growth rescue. Potency, µM (series often up to 32.9 µM), for the others: at the highest dose activity, positive = growth rescue, most hits filed as activators. 330,000 compounds, 0.19% hits; calls by dose curve; note: 0% is about no effect; nearly all actives have a fitted effect of over 55% in size
The depositor's hits bear a star; ? = inconclusive; . = not tested or not shown; [ ] = remark or other dose. Unless noted, calls come from the whole dose curve; as a rule, active = well fitted curve in the direction sought with a large enough effect; inconclusive = small, poorly fitted or top-dose-only effect, or another doubt; inactive = no such curve, though single readings can be large; an effect the other way counts as inactive or inconclusive. Potency is the fitted concentration of half-maximal effect.

SMILES | HCV inh | Pf growth 48h | Pf growth 96h | AMA1 RON2 block | NS1 function inh | SARS PLP yeast
COc1c2ccccc2c(OC)c2ccccc12 | 0% | 3% | 15µM* | -4% | . | -3%
Cc1cc(C)cc(N(C(=O)c2snc(C(N)=O)c2N)C(C(=O)NCC2CCCO2)c2cccs2)c1 (stereo unspecified) | 11µM* | ? | -1% | 0% | . | 1%
Cc1c(CCN)ccc2c1[nH]c1ccccc12 | -15% | 10µM* | ? | 4% | 3% | -2%
Cc1ccc(-c2nc3cc(N)ccc3o2)cc1Br | -8% | 88% | 4.7µM* | 17% | 19% | -4%
COC(=O)c1ccc(NC(C)C(=O)OC)c([N+](=O)[O-])c1 (stereo unspecified) | 10% | -1% | ? | 16% | 17% | 4%
CC[C@@]1(O)C(=O)OCc2c1cc1n(c2=O)Cc2cc3c(N)cccc3nc2-1 | 27% | 1.9µM* | 1.2µM* | 22% | 2% | 0%
CC(=O)Nc1ccccc1-c1nc2cc(C#N)c(C#N)cc2[nH]c1=O | ? | . | 106% | -5% | 5% | -1%
Cc1cc(N)c2cc(NC(=O)/C=C/c3ccccc3Cl)ccc2n1 | 11µM* | 0.47µM* | 0.59µM* | ? | -1% | 0%
CC(=O)Nc1ccc(S(=O)(=O)NNC(=O)COc2ccc(C)cc2)cc1 | 5% | 12% | 3% | 7%[2.32 µM] | 7% | 4%
Cc1ccc(O)c(-c2cc(-c3ccccc3C)[nH]n2)c1 | 11µM* | ? | 12% | 53% | -147% | -34%
O=C(c1ccc2c(=O)n3c(nc2c1)CCC3)N1CCN(S(=O)(=O)c2ccccc2Br)CC1 | -4% | . | . | 3% | . | .
CCN(CC)S(=O)(=O)c1cccc(C(=O)N[C@H](C(=O)Nc2nc3ccc(F)cc3s2)C(C)C)c1 | ? | 13µM* | 2.6µM* | -7% | 1% | 11%
COc1cc2c(cc1OC)CN(C(=O)CSc1ccccc1C)CC2 | ? | . | . | -7% | . | 1%
CCOc1ccc(OCC(=O)Nc2cc(Cl)ccc2-n2cncn2)cc1 | . | . | . | -7% | . | .
CCCN1C(=O)c2ccccc2NC1c1ccc(OC)c(CSc2ccccn2)c1 (stereo unspecified) | ? | ? | 10µM* | 5% | 7% | -14%
C=CCOC(=O)C(C#N)c1nc2ccccc2nc1N1CCN(Cc2ccccc2)CC1 (stereo unspecified) | -13% | ? | -21% | -4% | 10% | 21%
Cc1cc(C)cc(N2C(=O)CSC2c2ccccn2)c1 (stereo unspecified) | 11% | ? | 0% | 10% | . | 1%
CC(C)c1cc2c(c(O)c1O)[C@@]13CCCC(C)(C)C1CC2OC3=O (stereo partly specified) | -27% | ? | ? | -3% | 19% | -5%
Cc1ccc(-c2cc(-c3ccccc3)no2)c(O)c1 | 9% | ? | ? | -4%[11.6 µM] | -9% | 8%
Cc1ccc(NC(=S)/N=C(\N)Nc2nc(C)c3cc(C)c(C)cc3n2)cc1C | ? | ? | 10µM* | 72% | -1% | 0%
NC(=O)CC(NC(=O)Cc1ccc(Cl)cc1)c1ccc(NCc2ccccc2)c([N+](=O)[O-])c1 (stereo unspecified) | -4% | ? | -1% | -1% | 0% | -2%
Cc1nc(-n2nnc3ccccc32)c2c3c(sc2n1)CCCC3 | ? | -8% | 3%[5.75 µM] | 8% | -41% | 1%
Cc1cc(=O)n2nc(N3CCC(C(=O)NCc4ccccc4Cl)CC3)sc2n1 | -18% | ? | 12µM* | 13% | 8% | 0%
CN(C)CCCNc1nc(N)c([N+](=O)[O-])c(NC2CCCCC2)n1 | -28% | -20% | -28% | -2% | 0% | 0%
CCC(C)NC(=O)CSc1nc2ccsc2c(=O)n1-c1ccc(OC)cc1 (stereo unspecified) | 6% | -20% | 12µM* | 0% | -3% | 6%
SMILES | HCV inh | Pf growth 48h | Pf growth 96h | AMA1 RON2 block | NS1 function inh | SARS PLP yeast
N#Cc1c(-c2ccccc2)nc(SCC(=O)N(c2ccccc2)c2ccccc2)[nH]c1=O | 0% | 8% | 13µM* | 24% | 25% | 24%
CN1c2ccccc2-c2ccccc2S1(=O)=O | ? | . | . | -1% | . | .
Cc1cc(C(=O)Nn2c(-c3ccc(Br)cc3)nc3ccccc3c2=O)ccc1[N+](=O)[O-] | -9% | -6% | 8% | 3% | 17% | -25%
Cc1cc(OCC(=O)NCC(O)c2ccccc2)c2c3c(c(=O)oc2c1)CCC3 (stereo unspecified) | -29% | ? | -79% | -6% | 7% | -6%
CC1(C)Oc2ccc3ccc(=O)oc3c2/C(=C/Nc2ccccc2)C1=O | 10µM* | . | -8% | -13% | 9% | 0%
O=C1C(Cl)=C(Nc2ccccc2)C(=O)c2ccccc21 | ? | 23% | 8% | -4% | 1% | -18%
COc1ccc(Cc2nnc(N/N=C/c3ccc(Br)cc3)[nH]c2=O)cc1OC | -6% | 1% | ? | 8% | 6% | -1%
Cn1c(-c2cccc(Br)c2)cnc1NCc1ccccc1O | -15% | ? | 5.2µM* | ? | -12% | -1%
CCC(C)(C)n1nnnc1C(c1cc2ccc(OC)cc2[nH]c1=O)N1CCc2ccccc21 (stereo unspecified) | 10% | 5.2µM* | 32% | -23% | ? | -1%
COc1ccc(OC)c(C2=NS(=O)(=O)N(C)C(C(=O)NCc3ccco3)=C2)c1 | -30% | 8% | ? | -19% | 5% | 6%
O=C(Nc1ccc(Oc2ccc(NC(=O)Nc3ccc([N+](=O)[O-])cc3)cc2)cc1)Nc1ccc([N+](=O)[O-])cc1 | 5.6µM* | ? | ? | -2% | 5% | -5%
C=CCSC1=C(C#N)C(c2ccccc2Cl)CC(=O)N1 (stereo unspecified) | 12% | 3% | 3.3µM* | -1% | 1% | 0%
c1csc(CN2CCNCC2)c1 | -1% | 16% | 10µM* | 7% | . | -3%
O=C(Nc1cccc(NC(=O)c2ccccc2Cl)c1)c1ccc([N+](=O)[O-])o1 | 10µM* | ? | 5% | -5% | -5% | -12%
Cc1c(C(=O)N(C)Cc2ccccc2)oc2ccc(S(=O)(=O)N3CCCC3)cc12 | -2% | ? | ? | -6% | -52% | -21%
COc1cc(C(=O)Nc2nc(-c3ccc(Cl)cc3)c(C)s2)ccc1OCC(=O)Nc1ccc(F)cc1 | ? | ? | 4.1µM* | 4% | 7% | 1%
Cc1ccc(C)c(NC(=S)c2ccc3ccccc3n2)c1 | -13% | 89% | -16% | ? | 22% | 2%
O=C(Nc1ccccc1C(=O)NC(Cc1ccccc1)C(=O)NC1CCCCC1)c1ccccc1 (stereo unspecified) | -11% | 10µM* | ? | -9%[2.32 µM] | 7% | -6%
O=C(Cc1ccccc1)N1CCN(Cc2ccccc2Cl)CC1 | 4% | 9%[0.00184 µM] | 4.1µM* | 6% | -1% | 0%
